Test results reported in PubChem BioAssay (Tox21).
Inconclusive results are not listed. Active and inactive are the calls of the source. Unless noted, calls come from the whole dose curve; as a rule, active = well fitted curve in the direction sought with a large enough effect in the repeat runs; inconclusive = weak or mixed curves; inactive = no such curve, though single readings can be large; an effect the other way counts as inactive or inconclusive.

How the values were obtained:
[1] = qHTS assay for small molecule agonists of the p53 signaling pathway (AID 651631; calls by dose curve; note: nearly all actives have a fitted effect of over 15% in size)
How it was run: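 Testing took place in human colorectal HCT-116 cells with stable p53RE-driven beta-lactamase. After 16 h of compound exposure at 37 °C, a FRET substrate was added and fluorescence recorded 2 h later.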

[2] = qHTS assay for small molecules that induce genotoxicity in human embryonic kidney cells expressing luciferase-tagged ATAD5 (AID 651632); note: nearly all actives have a fitted effect of over 15% in size
How it was run: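 Increased luciferase signal from ATAD5-tagged reporter cells indicates DNA-damage-driven ATAD5 induction. HEK293T cells are treated for 16 hr at 37C before detection with Amplite.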

[3] = qHTS assay for small molecule agonists of the p53 signaling pathway - cell viability (AID 651633; calls by dose curve; note: series mostly up to about 83 µM; nearly all actives have a fitted effect of over 30% in size)
How it was run: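 p53RE-bla cells were treated with compound for 16 hours at 37 C. Cytotoxicity was then measured as CellTiter-Glo luminescence after 30 min at room temperature.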

[4] = qHTS assay for small molecules that induce genotoxicity in human embryonic kidney cells expressing luciferase-tagged ATAD5 - cell viability (AID 651634; calls by dose curve; note: nearly all actives have a fitted effect of over 25% in size)
How it was run: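 Cytotoxicity counterscreen in HEK293T cells bearing an ATAD5-luciferase reporter: live-cell protease activity measured by CellTiter-Fluor fluorescence after 15.5 hr compound exposure.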

[5] = qHTS assay for small molecule disruptors of the mitochondrial membrane potential - cell viability (AID 720634; calls by dose curve;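 note: human HepG2 liver cancer cells; series mostly up to about 83 µM; nearly all actives have a fitted effect of over 20% in size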)
How it was run: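 After overnight attachment at 37 C, HepG2 cells received compound or DMSO vehicle for 1 hr. Viability is then taken from ATP-driven luminescence following a 30 min room-temperature CellTiter-Glo step.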

[6] = qHTS assay for small molecule disruptors of the mitochondrial membrane potential (AID 720635); note: potency is the fitted concentration of half-maximal effect
How it was run: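 HepG2 cells exposed to compound 1 hr at 37C, then Mito-MPS dye 30 min. Ratio read of aggregate (540/590 nm) versus monomer (490/535 nm) fluorescence.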

[7] = qHTS assay to test for compound auto fluorescence at 590 nm (red) in HepG2 cells (AID 720674)
How it was run: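 Seeding: 2,000 HepG2 cells/well, MEM/10% FBS, overnight 37 C. Dosing: compound vs DMSO. Incubation: 1 hr, 37 C, 5% CO2. Read: fluorescence 540 ex/590 em, Rose Bengal sodium as red reference.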

[8] = qHTS assay to test for compound auto fluorescence at 535 nm (green) in HepG2 cells (AID 720675)
[9] = qHTS assay to test for compound auto fluorescence at 460 nm (blue) in HEK293 cells (AID 720678)
How it was run: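 Auto fluorescence in the blue band was quantified as triamterene equivalency. HEK293 cells were seeded at 2,000/well, dosed after a 4-5 hr attachment, and kept overnight at 37C before the 405/460 nm reading.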

[10] = qHTS assay to test for compound auto fluorescence at 590 nm (red) in HEK293 cells (AID 720679)
How it was run: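 Autofluorescence equivalency to Rose Bengal sodium, 540/590nm, in HEK293 cells exposed overnight to 23 nL compound per well.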
% is set by controls: 0 for no effect and ±100 for the full control effect.

O=C(Cl)/C=C/C(=O)Cl
inactive: Potency [1] | outcome [2] | Potency [3] | Potency [4] | Potency [5] | Potency [6] | outcome [7] | outcome [8] | outcome [9] | outcome [10]

CCC(C(N)=O)N1CCCC1=O (stereo unspecified)
inactive: Potency [1] | outcome [2] | Potency [3] | Potency [4] | Potency [5] | Potency [6] | outcome [7] | outcome [8] | outcome [9] | outcome [10]

CC(Cc1ccccc1)NCCn1cnc2c1c(=O)n(C)c(=O)n2C (stereo unspecified)
inactive: Potency [1] | outcome [2] | Potency [3] | Potency [4] | Potency [5] | Potency [6] | outcome [7] | outcome [8] | outcome [9] | outcome [10]

C=C1CC[C@@]2(O)[C@H]3Cc4ccc(O)c5c4[C@@]2(CCN3CC2CC2)[C@H]1O5
inactive: Potency [1] | outcome [2] | Potency [3] | Potency [4] | Potency [5] | Potency [6] | outcome [7] | outcome [8] | outcome [9] | outcome [10]

CCN(CC)C1CCCCC1
inactive: Potency [1] | outcome [2] | Potency [3] | Potency [4] | Potency [5] | outcome [7] | outcome [8] | outcome [9] | outcome [10]

CNC(=O)NC(O)C(Cl)(Cl)Cl (stereo unspecified)
inactive: Potency [1] | outcome [2] | Potency [3] | Potency [4] | Potency [5] | outcome [7] | outcome [8] | outcome [9] | outcome [10]

BrCCc1ccccc1
inactive: Potency [1] | outcome [2] | Potency [3] | Potency [4] | Potency [5] | outcome [7] | outcome [8] | outcome [9] | outcome [10]

CCCC(C)(COC(N)=O)COC(N)=O
inactive: Potency [1] | outcome [2] | Potency [3] | Potency [4] | Potency [5] | Potency [6] | outcome [7] | outcome [8] | outcome [9] | outcome [10]

O=S1(=O)OCCO1
inactive: Potency [1] | outcome [2] | Potency [3] | Potency [4] | Potency [5] | outcome [7] | outcome [8] | outcome [9] | outcome [10]

OP(O)c1ccccc1
inactive: Potency [1] | outcome [2] | Potency [3] | Potency [4] | Potency [5] | Potency [6] | outcome [7] | outcome [8] | outcome [10]

CC(C)C(C)(N)C#N (stereo unspecified)
inactive: Potency [1] | outcome [2] | Potency [3] | Potency [4] | Potency [5] | outcome [7] | outcome [8] | outcome [9] | outcome [10]

CC1NCCOC1c1ccccc1 (stereo unspecified)
inactive: Potency [1] | outcome [2] | Potency [3] | Potency [4] | Potency [5] | Potency [6] | outcome [7] | outcome [8] | outcome [10]

CCC1(c2ccccc2)CCC(=O)NC1=O (stereo unspecified)
inactive: Potency [1] | outcome [2] | Potency [3] | Potency [4] | Potency [5] | Potency [6] | outcome [7] | outcome [8] | outcome [9] | outcome [10]

CCOC(=O)CC(SP(=S)(OC)OC)C(=O)OCC (stereo unspecified)
inactive: Potency [1] | outcome [2] | Potency [3] | Potency [4] | Potency [5] | outcome [7] | outcome [8] | outcome [9] | outcome [10]

C=C(Cl)CCl
inactive: Potency [1] | outcome [2] | Potency [3] | Potency [4] | Potency [5] | outcome [7] | outcome [8] | outcome [9] | outcome [10]

C[C@H](CN1CCOCC1)C(C(=O)N1CCCC1)(c1ccccc1)c1ccccc1
inactive: Potency [1] | outcome [2] | Potency [3] | Potency [4] | Potency [5] | outcome [7] | outcome [8] | outcome [9] | outcome [10]

NC1(c2ccccc2)CCCCC1
inactive: Potency [1] | outcome [2] | Potency [3] | Potency [4] | Potency [5] | outcome [7] | outcome [8] | outcome [10]

O=C(Cl)OCc1ccccc1
inactive: Potency [1] | outcome [2] | Potency [3] | Potency [4] | Potency [5] | outcome [7] | outcome [8] | outcome [10]

CCOC(=O)Nc1cccc(OC(=O)Nc2ccccc2)c1
active: Potency [6] 9.69 µM
inactive: Potency [1] | outcome [2] | Potency [3] | Potency [4] | outcome [7] | outcome [8] | outcome [9] | outcome [10]

S=C=S
inactive: Potency [1] | outcome [2] | Potency [3] | Potency [4] | Potency [5] | outcome [7] | outcome [8] | outcome [9] | outcome [10]

CCNc1nc(NCC)nc(SC)n1
inactive: Potency [1] | outcome [2] | Potency [3] | Potency [4] | Potency [5] | outcome [7] | outcome [8] | outcome [9] | outcome [10]

C=C(Cl)CSC(=S)N(CC)CC
inactive: Potency [1] | outcome [2] | Potency [3] | Potency [4] | Potency [5] | outcome [7] | outcome [8] | outcome [9] | outcome [10]

O=CCCl
inactive: Potency [1] | outcome [2] | Potency [3] | Potency [4] | Potency [5] | outcome [7] | outcome [8] | outcome [9] | outcome [10]

O=C(Cl)c1ccccc1
inactive: Potency [1] | outcome [2] | Potency [3] | Potency [4] | Potency [5] | outcome [7] | outcome [8] | outcome [9] | outcome [10]

Clc1cc2c(cc1Cl)Oc1cc(Cl)c(Cl)cc1O2
inactive: activation [1] -5.64% [at 0.337 µM] | activation [2] 0.775% [at 0.33 µM] | activity change, negative = cytotoxicity [3] -8.49% [at 0.33 µM] | activity, negative = cytotoxicity [4] 15.1% [at 0.33 µM] | activity change, negative = cytotoxicity [5] 5.89% [at 0.33 µM] | fluorescence, relative to Rose Bengal [7] -0.0382% [at 0.37 µM] | fluorescence, % of fluorescein control [8] -0.0272% [at 0.37 µM] | fluorescence, % of triamterene [9] -0.0407% [at 0.37 µM] | fluorescence, % of fluorescent control [10] 0.175% [at 0.37 µM]

Oc1ccc(Cc2ccc(O)cc2)cc1
inactive: Potency [1] | outcome [2] | Potency [3] | Potency [4] | Potency [5] | outcome [7] | outcome [8] | outcome [9] | outcome [10]

CC(=O)OCC1=C(C(=O)O)N2C(=O)[C@@H](N)[C@H]2SC1
inactive: Potency [1] | outcome [2] | Potency [3] | Potency [4] | Potency [5] | fluorescence, relative to Rose Bengal [7] 0.341% [at 18.6 µM] | fluorescence, % of fluorescein control [8] 0.0248% [at 18.6 µM] | fluorescence, % of fluorescent control [10] 0.0847% [at 18.6 µM]
